Reference: the supplement of paper PMC6555819

What was measured:
Assay in all cases: PBM binding z-score (relative to random genomic background probes); higher = stronger binding; sequences stand for … in GC…GCGATTGACAGCGTAGAATGAAGG
[1] = tested on: RARb homodimer (NR concentration 270 nM)
How it was run: (§1)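 Binding z-scores were set against random background probes. The data came from custom Agilent 4×180K protein-binding microarrays carrying double-stranded probes with 34-nt variable regions, incubated 1 h with ligand-free nuclear receptor dimers. Partner-specific antibodies detected binding, and scanned fluorescence was regression-normalized.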

[2] = tested on: RARg:RXRa (NR concentration 270 nM, RXRa partner concentration 90 nM)
How it was run: as §1

[3] = tested on: RARg homodimer (NR concentration 270 nM)
How it was run: as §1

[4] = tested on: RXRa DBDmut IVT, anti-RXR (DBD mutation: RXRa K156A/R161A, NR concentration 90 nM)
How it was run: as §1

[5] = tested on: RXRa homodimer (NR concentration 180 nM)
How it was run: as §1

[6] = tested on: THRa:RXRa (NR concentration 90 nM, RXRa partner concentration 90 nM)
How it was run: as §1

[7] = tested on: THRa homodimer (NR concentration 90 nM)
How it was run: as §1

[8] = tested on: VDR homodimer (NR concentration 270 nM)
How it was run: as §1

| Sequence | PBM binding z-score [1] | PBM binding z-score [2] | PBM binding z-score [3] | PBM binding z-score [4] | PBM binding z-score [5] | PBM binding z-score [6] | PBM binding z-score [7] | PBM binding z-score [8] |
| --- | --- | --- | --- | --- | --- | --- | --- | --- |
| CATACAGGGTCAACTAGGCCAGAGTAGGGACGGC | 3.62 | 5.7 | 5.42 | 2.74 | 6.54 | 3.74 | 1.5 | 2.36 |
| CAAACTAGGTCAACGGTCAAAGTCGAGCCAACCA | 3.76 | 4.94 | 5.4 | 2.12 | 4.02 | 3.14 | 1.31 | 1 |
| TCATATAGGTAATACAGGTGAAACTCGGCATCTA | 0.77 | 0.826 | 0.818 | 1.45 | 1.1 | 1.23 | 0.391 | 0.169 |
| CGTCCAAGGTCAGCTGGTCAGTGAAAGCGACGTG | 3.87 | 5.3 | 6.1 | 2.64 | 3.99 | 3.46 | 1.76 | 0.478 |
| CGAACGAGGGCATGAGTTGATAGAAAATGCCGAT | 0.815 | 1.29 | 1.56 | 2.47 | 0.995 | 1.28 | -0.093 | 1.74 |
| GAATATAGGTAATACAAGGTGAAAGTCCGATTGT | 1.27 | 0.944 | 0.872 | 0.644 | 0.89 | 4.2 | 1.38 | 0.435 |
| TCTAGCTGGCCAGAGGGTCACTCAAGAGGTACGG | 2.27 | 2.07 | 1.43 | -0.123 | 2.18 | 1.48 | -0.56 | 0.32 |
